According to PubChem BioAssay:
Values joined by “and” are separate entries in the source; they are usually repeats but may differ in a detail not shown here. Equal entries are not always repeated. For part of these data: Results with a measured potency or affinity are listed apart. A structure can be active in one record and inactive in another. Active and inactive are the calls of the source. Unless noted, no rule for the calls is given here.

Tests used:
[1] = P. berghei load reduction in hepatocytes – cell-based, HepG2, luciferase luminescence, HepG2 viability, primary screen (AID 624349; in the data active = parasite load remaining mostly below about 12%, no sharp cut-off; inactive = mostly above about 10%;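 also: 100% = mean of DMSO negative control wells on the same plate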); conditions: P. berghei liver stage in HepG2, luciferase luminescence, concentration not given here; parasite load remaining: stronger effect = lower value; viability: measured here: HepG2 viability without parasites
[2] = test system: Hepatitis C virus NS3 helicase; assay: blockers of NS3h binding to ssDNA – biochemical, fluorescence polarization, LOPAC1280 library, primary screen (AID 687035; in the data active = inhibition above about 37%); conditions: Purified HCV NS3 helicase, Cy5-dT15 ssDNA binding fluorescence polarization; stronger effect = higher value; concentration not given here
[3] = compounds altering Cy5-DNA-NS3h complex signal – biochemical, LOPAC1280, artefact control for HCV NS3 helicase inhibitor project (AID 687037); conditions: Cy5-DNA-NS3h complex fluorescence interference counterscreen
[4] = signal quenchers or enhancers, Cy5 substrate/SSB – biochemical, NIH Clinical Collection, E. coli SSB, artefact control for HCV NS3 helicase inhibitor project (AID 743268); conditions: Cy5-oligo bound E. coli SSB, fluorescence interference
[5] = test system: Hepatitis C virus NS3 helicase; assay: blockers of NS3h binding to DNA – biochemical, fluorescence polarization, NIH Clinical Collection, primary screen (AID 743270); conditions: NS3 helicase binding to Cy5-dT15 DNA, stronger effect = higher value, concentration not given here
[6] = target: Single-stranded DNA-binding protein (Escherichia coli (strain K12)) (UniProt P0AGE0); assay: SSB-ssDNA binding inhibitors – biochemical, fluorescence polarization, NIH Clinical Collection, counter-screen for HCV NS3 helicase inhibitor project (AID 743271; in the data active = inhibition above about 28%); conditions: E. coli SSB-DNA binding, stronger effect = higher value, concentration not given here
[7] = compounds distorting NS3 helicase fluorescence signal – biochemical, NIH Clinical Collection, artefact control for HCV NS3 helicase inhibitor project (AID 743272); conditions: fluorescence interference counterscreen, HCV NS3 helicase assay; stronger effect = lower value;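 also: HCV NS3 helicase with a Cy5 labelled single stranded DNA probe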
[8] = test system: Neuropilin-2 / VEGF-C interaction (human); assay: small molecules blocking Neuropilin-2/VEGF-C interaction – biochemical, microplate binding format, z-score (AID 743281); conditions: microplate NRP2/VEGF-C binding assay; stronger effect = lower value
[9] = Wnt pathway potentiators raising nuclear beta-catenin – imaging, WNT3A-conditioned medium, mouse C2C12, NPC library, primary screen (AID 1117326; in the data active = nuclear beta-catenin stimulation mostly above about 4.2%, no sharp cut-off; inactive = mostly below about 10%); conditions: stronger effect = higher value
[10] = stimulators of insulin release from INS-1E, primary screen, cell-based, 5 mM glucose, NPC library (AID 1117329;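 active = compound raises insulin release from rat beta cells at 5 mM glucose, no numeric limit stated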); conditions: rat INS-1E insulin secretion, at 10 µM, stronger effect = higher value
[11] = growth inhibition of GSK3B-pretreated HCT116 cells – cell-based, CellTiter-Glo, 0.2 to 20 µM (AID 1117336;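 active = compounds lowering colon cancer cell viability after pretreatment blocking the GSK3B kinase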); conditions: HCT116 viability after GSK3B inhibitor, at 20 µM, stronger effect = higher value
[12] = inhibition of endothelial tube formation, primary screen, imaging, VEGF stimulated, CD31 staining, tube area, NPC library (AID 1117340;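 active = compound that reduces growth-factor-driven endothelial tube area in a mixed cell culture, no cutoff stated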); conditions: VEGF-stimulated ADSC/ECFC co-culture, at 10 µM, stronger effect = higher value
[13] = GLP1 release stimulators, primary, NCI-H716, NPC library (AID 1117341;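 active = compound raises GLP1 secretion from the human gut endocrine cells, with no numeric limit stated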); conditions: NCI-H716 cells, at 10 µM, stronger effect = higher value
[14] = HCT116 colon cancer cell growth inhibition, primary screen, CellTiter-Glo luminescence, NPC library (AID 1117342;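 active = compounds that lower survival of HCT116 colon cancer cells in the luminescence readout, no numeric limit stated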); conditions: at 20 µM (top of the series)
[15] = reduced SW480 viability measured with CellTiter-Glo, NPC library, primary (AID 1117343;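 active = compounds that lower viability of the colon cancer cells in the luminescence readout, with no numeric limit stated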); conditions: CellTiter-Glo luminescence; at 20 µM (top of the series)
[16] = NPC library primary testing for decreased DLD-1 cell viability via CellTiter-Glo (AID 1117346;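 active = compounds that lower survival of DLD-1 colon cancer cells in the luminescence readout, no cutoff given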); conditions: DLD-1 viability, CellTiter-Glo luminescence; at 20 µM (top of the series)
[17] = target: Calcium-dependent protein kinase 1 (Plasmodium falciparum (isolate 3D7)) (UniProt P62344); assay: PfCDPK1 kinase inhibitors, biochemical, TCAMS library (AID 1159585; cut-off not given, nearly all actives have IC50 up to about 0.98 µM;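 also: inhibitors leave more ATP so luminescence rises with inhibition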); conditions: recombinant PfCDPK1, Kinase-Glo ATP depletion luminescence
[18] = target: Plasmodium falciparum protein kinase 6 (PK6, PF3D7_1337100) (UniProt Q8IDW1); assay: PfPK6 kinase inhibitors, biochemical, TCAMS library (AID 1159586); conditions: recombinant PfPK6, Kinase-Glo ATP depletion luminescence
[19] = liver-stage malaria parasite load reduction – cell-based, known kinase inhibitor set, luminescence, hepatoma host viability (AID 624392); conditions: Plasmodium liver stage in hepatoma cells, luciferase luminescence, concentration not given here; liver cell % of control: measured here: host liver cell viability; parasite % of control: stronger effect = lower value;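 also: infected cells incubated roughly two days before readout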

Plasmodium falciparum protein kinase 6 (PK6, PF3D7_1337100), sequence (Q8IDW1 1-305): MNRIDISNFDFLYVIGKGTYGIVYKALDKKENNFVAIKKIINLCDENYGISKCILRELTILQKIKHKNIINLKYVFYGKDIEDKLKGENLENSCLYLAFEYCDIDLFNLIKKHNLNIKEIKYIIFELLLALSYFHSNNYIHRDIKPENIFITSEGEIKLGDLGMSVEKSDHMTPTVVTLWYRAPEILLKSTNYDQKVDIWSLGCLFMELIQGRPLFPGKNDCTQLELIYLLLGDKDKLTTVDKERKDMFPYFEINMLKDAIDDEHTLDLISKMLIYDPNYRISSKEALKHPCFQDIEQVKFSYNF
Calcium-dependent protein kinase 1 (Plasmodium falciparum (isolate 3D7)), sequence (P62344 whole entry, looked up): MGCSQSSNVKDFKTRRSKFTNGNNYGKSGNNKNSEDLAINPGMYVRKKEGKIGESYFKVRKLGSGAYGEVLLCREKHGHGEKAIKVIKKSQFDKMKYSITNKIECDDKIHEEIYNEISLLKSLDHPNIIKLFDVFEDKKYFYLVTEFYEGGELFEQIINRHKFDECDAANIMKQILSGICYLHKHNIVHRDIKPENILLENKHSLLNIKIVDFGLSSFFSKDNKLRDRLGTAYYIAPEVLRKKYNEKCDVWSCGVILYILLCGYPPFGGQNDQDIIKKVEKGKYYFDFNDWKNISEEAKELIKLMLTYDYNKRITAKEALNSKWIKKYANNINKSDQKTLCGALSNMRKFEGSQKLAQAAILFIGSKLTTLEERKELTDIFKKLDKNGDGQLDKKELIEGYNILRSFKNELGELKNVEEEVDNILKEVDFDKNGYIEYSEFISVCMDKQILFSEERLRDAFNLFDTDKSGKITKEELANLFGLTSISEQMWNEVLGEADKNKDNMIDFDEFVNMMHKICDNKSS

## CN(Cc1cnc2nc(N)nc(N)c2n1)c1ccc(C(=O)N[C@@H](CCC(=O)O)C(=O)O)cc1
[1]
  parasite load remaining: 8.84% (inactive) and 39.4% (inactive) and 21.9% (inactive)
  viability: 38.7% and 143% and 94.1%
[2]
  inhibition: -1% (inactive)
[3]
  fluorescence ratio (interference): 1 (inactive)
[4]
  fluorescence ratio: 0.92 (inactive)
[5]
  inhibition: 1.19% (inactive)
[6]
  inhibition: 26.9% (inactive)
[7]
  fluorescence ratio: 0.92 (inactive)
[8]
  z-score: -1.5 (inactive)
[9]; at 10 µM
  nuclear beta-catenin stimulation: 74% (active)
[9]; stimulation, at 2 µM
  nuclear beta-catenin stimulation: 41%
[10]
  insulin secretion stimulation: -1.8% (inactive)
[11]
  viability decrease: 87.8% (active)
[12]
  tube area decrease: 57.2% (active)
[13]
  GLP1 secretion stimulation: 1.1% (inactive)
[14]
  inhibition of viability: 74.5% (active)
[15]
  viability decrease (inhibition): 78.8% (active)
[16]
  viability decrease (inhibition): 65.9% (active)
[17]
  outcome: inactive
[18]
  outcome: inactive

## COc1cc2c(Nc3ccc(Br)cc3F)ncnc2cc1OCC1CCN(C)CC1
[19]
  liver cell % of control: 42.4% and 45.4% and 52%
  parasite % of control: 0.285% (inactive) and 8.38% (inactive) and 117% (inactive)
[9]; at 10 µM
  nuclear beta-catenin stimulation: -0.3% (inactive)
[9]; stimulation, at 2 µM
  nuclear beta-catenin stimulation: -0.9%
[10]
  insulin secretion stimulation: 2.4% (inactive)
[11]
  viability decrease: -7.7% (inactive)
[12]
  tube area decrease: -0.5% (inactive)
[13]
  GLP1 secretion stimulation: 1.5% (inactive)
[14]
  inhibition of viability: -16% (inactive)
[15]
  viability decrease (inhibition): -11.4% (inactive)
[16]
  viability decrease (inhibition): -10.1% (inactive)
[18]
  outcome: inactive

## Clc1ccc2nsnc2c1NC1=NCCN1
[1]
  parasite load remaining: 61.3% (inactive) and 52.1% (inactive)
  viability: 95.4% and 240%
[2]
  inhibition: -3% (inactive)
[3]
  fluorescence ratio (interference): 1 (inactive)
[4]
  fluorescence ratio: 1.05 (inactive)
[5]
  inhibition: -5% (inactive)
[6]
  inhibition: -2.76% (inactive)
[7]
  fluorescence ratio: 0.99 (inactive)
[9]; at 10 µM
  nuclear beta-catenin stimulation: 0.6% (inactive)
[9]; stimulation, at 2 µM
  nuclear beta-catenin stimulation: -0.6%
[10]
  insulin secretion stimulation: 0.4% (inactive)
[11]
  viability decrease: 1.1% (inactive)
[12]
  tube area decrease: -9.7% (inactive)
[13]
  GLP1 secretion stimulation: 2.7% (inactive)
[14]
  inhibition of viability: 11.7% (inactive)
[15]
  viability decrease (inhibition): 8% (inactive)
[16]
  viability decrease (inhibition): 6% (inactive)

## CCCCCN(C)CCC(O)(P(=O)(O)O)P(=O)(O)O
[1]
  parasite load remaining: 28% (inactive)
  viability: 76.5%
[9]; at 10 µM
  nuclear beta-catenin stimulation: -3% (inactive)
[9]; stimulation, at 2 µM
  nuclear beta-catenin stimulation: 0.2%
[10]
  insulin secretion stimulation: 7.6% (inactive)
[11]
  viability decrease: 1.9% (inactive)
[12]
  tube area decrease: -11.9% (inactive)
[13]
  GLP1 secretion stimulation: -0.5% (inactive)
[14]
  inhibition of viability: 9% (inactive)
[15]
  viability decrease (inhibition): 17.5% (inactive)
[16]
  viability decrease (inhibition): 15.6% (inactive)

## NCCS(=O)(=O)O
[1]
  parasite load remaining: 52.5% (inactive)
  viability: 97.6%
[2]
  inhibition: -4% (inactive)
[3]
  fluorescence ratio (interference): 0.9 (inactive)
[9]; at 10 µM
  nuclear beta-catenin stimulation: 5.3% (inactive)
[9]; stimulation, at 2 µM
  nuclear beta-catenin stimulation: 2.5%
[10]
  insulin secretion stimulation: 2.6% (inactive)
[11]
  viability decrease: -1.3% (inactive)
[12]
  tube area decrease: -12% (inactive)
[13]
  GLP1 secretion stimulation: 0.3% (inactive)
[14]
  inhibition of viability: -12.3% (inactive)
[15]
  viability decrease (inhibition): -4.6% (inactive)
[16]
  viability decrease (inhibition): -1.5% (inactive)

## Nc1nc2c(ncn2COC(CO)CO)c(=O)[nH]1
[1]
  parasite load remaining: 53.7% (inactive) and 86.2% (inactive) and 12.5% (inactive)
  viability: 114% and 95.7% and 65%
[2]
  inhibition: -2% (inactive)
[3]
  fluorescence ratio (interference): 1 (inactive)
[4]
  fluorescence ratio: 1.03 (inactive)
[5]
  inhibition: -3.18% (inactive)
[6]
  inhibition: -2.76% (inactive)
[7]
  fluorescence ratio: 1.02 (inactive)
[9]; at 10 µM
  nuclear beta-catenin stimulation: 1.2% (inactive)
[9]; stimulation, at 2 µM
  nuclear beta-catenin stimulation: 1.2%
[10]
  insulin secretion stimulation: 0% (inactive)
[11]
  viability decrease: -10.4% (inactive)
[12]
  tube area decrease: -6.4% (inactive)
[13]
  GLP1 secretion stimulation: -2% (inactive)
[14]
  inhibition of viability: 4.7% (inactive)
[15]
  viability decrease (inhibition): -10.2% (inactive)
[16]
  viability decrease (inhibition): -8.6% (inactive)

## CCCCNc1c(C(=O)OCC)c(C)nc2c1cnn2CC
[1]
  parasite load remaining: 80.1% (inactive)
  viability: 77.6%
[2]
  inhibition: -5% (inactive)
[3]
  fluorescence ratio (interference): 1 (inactive)
[9]; at 10 µM
  nuclear beta-catenin stimulation: -0.5% (inactive)
[9]; stimulation, at 2 µM
  nuclear beta-catenin stimulation: 1.7%
[10]
  insulin secretion stimulation: 6.8% (inactive)
[11]
  viability decrease: 93.3% (active)
[12]
  tube area decrease: 10.7% (inactive)
[13]
  GLP1 secretion stimulation: 3.7% (inactive)
[14]
  inhibition of viability: 94.4% (active)
[15]
  viability decrease (inhibition): 124% (active)
[16]
  viability decrease (inhibition): 78.4% (active)

## Cc1cn[nH]c1
[1]
  parasite load remaining: 51% (inactive)
  viability: 102%
[2]
  inhibition: -3% (inactive)
[3]
  fluorescence ratio (interference): 0.9 (inactive)
[9]; at 10 µM
  nuclear beta-catenin stimulation: -2.1% (inactive)
[9]; stimulation, at 2 µM
  nuclear beta-catenin stimulation: -2%
[10]
  insulin secretion stimulation: 0.4% (inactive)
[11]
  viability decrease: 20.3% (inactive)
[12]
  tube area decrease: 4.6% (inactive)
[13]
  GLP1 secretion stimulation: 1.6% (inactive)
[14]
  inhibition of viability: 0.47% (inactive)
[15]
  viability decrease (inhibition): 19.8% (inactive)
[16]
  viability decrease (inhibition): 2% (inactive)

## COC(=O)[C@H]1[C@H]2C[C@@H]3c4[nH]c5cc(OC)ccc5c4CCN3C[C@H]2C[C@@H](OC(=O)c2cc(OC)c(OC)c(OC)c2)[C@@H]1OC
[1]
  parasite load remaining: 23.5% (inactive) and 21.7% (inactive) and 13.3% (active)
  viability: 102% and 74.9% and 89.3%
[2]
  inhibition: -4% (inactive)
[3]
  fluorescence ratio (interference): 1 (inactive)
[9]; at 10 µM
  nuclear beta-catenin stimulation: 1.8% (inactive)
[9]; stimulation, at 2 µM
  nuclear beta-catenin stimulation: 2.2%
[10]
  insulin secretion stimulation: -0.3% (inactive)
[11]
  viability decrease: 24.4% (inactive)
[12]
  tube area decrease: 22.8% (inactive)
[13]
  GLP1 secretion stimulation: 3.6% (inactive)
[14]
  inhibition of viability: 40.1% (inactive)
[15]
  viability decrease (inhibition): -42% (inactive)
[16]
  viability decrease (inhibition): 10.4% (inactive)

## Cc1cc2c(C(C)C)c(O)c(O)c(C=O)c2c(O)c1-c1c(C)cc2c(C(C)C)c(O)c(O)c(C=O)c2c1O
[1]
  parasite load remaining: 56.7% (inactive)
  viability: 83.7%
[2]
  inhibition: -1% (inactive)
[3]
  fluorescence ratio (interference): 0.9 (inactive)
[9]; at 10 µM
  nuclear beta-catenin stimulation: 64.5% (active)
[9]; stimulation, at 2 µM
  nuclear beta-catenin stimulation: 6.3%
[10]
  insulin secretion stimulation: 0.5% (inactive)
[11]
  viability decrease: 82% (active)
[12]
  tube area decrease: 110% (active)
[13]
  GLP1 secretion stimulation: 76.4% (active)
[14]
  inhibition of viability: 91.7% (active)
[15]
  viability decrease (inhibition): 108% (active)
[16]
  viability decrease (inhibition): 64.1% (active)

## Cc1nc(N)nc(N)c1-c1ccc(Cl)c(Cl)c1
[9]; at 10 µM
  nuclear beta-catenin stimulation: 42.9% (active)
[9]; stimulation, at 2 µM
  nuclear beta-catenin stimulation: 55.1%
[10]
  insulin secretion stimulation: 1.95% (inactive)
[11]
  viability decrease: 101% (active)
[12]
  tube area decrease: -11.8% (inactive)
[13]
  GLP1 secretion stimulation: 2.8% (inactive)
[14]
  inhibition of viability: 95.5% (active)
[15]
  viability decrease (inhibition): 131% (active)
[16]
  viability decrease (inhibition): 68.5% (active)
[17]
  outcome: inactive
[18]
  outcome: inactive
